Screening data from PubChem BioAssay.
An excerpt weighted towards active compounds, which were near 6.7% of everything screened.
KB-3-1 tox = kills parental KB-3-1 adenocarcinoma cells. KB-3-1 viability, CellTiter-Glo ATP luminescence, 72 h. Potency, µM (titrated, usually from 46.1 µM), hits mostly cytotoxic. actives 1.4% (n = 400,000). AID 1347075; further: nearly all actives have a fitted effect of over 60% in size
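Parental KB-3-1 adenocarcinoma cells in phenol-red-free DMEM with 10% FBS were pin-treated with compounds at several concentrations, incubated 72 h at 37 °C, and viability read by CellTiter-Glo luminescence; concentration-effect curves were fitted after normalization.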
MCF10A rereplic = DNA re-replication induction in MCF 10a cells | MCF 10A DNA re-replication, Hoechst nuclear intensity, 48 h | Potency, µM (doses to about 46.1 µM), actives largely listed as activators | actives 2.9% (n = 350,000); further: nearly all actives have a fitted effect of over 50% in size
KB-V1 MDR tox = KB-V1 MDR subline cytotoxicity; KB-V1 MDR cells viability, CellTiter-Glo, 72 h; Potency, µM (doses to about 46.1 µM), most hits filed as cytotoxic; actives 3.4% (n = 400,000); further: nearly all actives have a fitted effect of over 60% in size
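Readout: CellTiter-Glo luminescence, 10 min after addition. Cells: KB-V1 MDR subline, 72 h at 37 degrees C with compound. Analysis: corrected, normalized data fitted to concentration-effect curves.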
SW480 rerep = induces DNA re-replication in SW480 colon adenocarcinoma cells | Potency, µM (doses to about 46.1 µM), usual class: activators | actives 1.8% (n = 340,000) | SW480 DNA re-replication, Hoechst DNA content imaging, 48 h; further: nearly all actives have a fitted effect of over 55% in size
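Hoechst fluorescence of nuclei (405 nm excitation, 500-530 nm emission) measured by plate-scanning imager after 48 hr compound exposure at 37 C; re-replication scored as increased number of nuclei with elevated intensity.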
PINK1 modulator = changes PINK1 expression. Potency, µM (titrated, usually from 76.6 µM), hits mostly activators. PINK1 immunofluorescence, high-content cytometry, 24 h. actives 0.2% (n = 410,000); active means well fitted activation curve with a large enough effect; inconclusive means small, poorly fitted or top-dose-only effect; cell line not stated here; further: nearly all actives have a fitted effect of over 65% in size
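Stable cell line treated 24 h with compounds at 5 concentrations (CCCP controls), then fixed and immunostained for PINK1 plus nuclear and cell stains; PINK1 immunofluorescence quantified by laser-scanning microplate cytometry.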
Of the large screens only hits and unclear results are named; the others gave an inactive call. Unless noted, the call rests on the fitted dose curve; in most records, active means well fitted curve in the direction sought with a large enough effect; inconclusive means small, poorly fitted or top-dose-only effect, or another doubt; inactive means no such curve, though single readings can be large; an effect the other way counts as inactive or inconclusive.

O=C(COc1ccccc1C(=O)OCC(=O)N1CCOCC1)Nc1ccc(Br)cc1	none (no result: KB-3-1 tox, MCF10A rereplic, KB-V1 MDR tox, SW480 rerep)
N#CC(C(=O)NCCc1ccccc1)c1nc2ccccc2nc1N1CCCCC1 (centres undefined)	MCF10A rereplic 20.6µM, SW480 rerep inconclusive
CN1C(=O)Cc2cc(S(=O)(=O)CCC(=O)N3CCN(c4cccc(Cl)c4)CC3)ccc21	none (no result: MCF10A rereplic, SW480 rerep)
O=C1CN(C(=O)COc2ccc(Cl)cc2)C(c2ccccc2)c2cc(Br)ccc2N1 (centres undefined)	none (no result: MCF10A rereplic, SW480 rerep)
CCOC(=O)CNC(=S)n1ncnc1N	SW480 rerep 5.8µM
N=c1c(C(=O)NC2CCCCC2)cc2c(=O)n3ccccc3nc2n1Cc1ccccc1	MCF10A rereplic 2.6µM, SW480 rerep 9.2µM
COc1ccccc1OCCCCN1CCCCC1	none
O=C1N(c2ccccc2)C[C@@H]2C[C@@H](c3cccs3)N3CCC[C@@]123	MCF10A rereplic 5.8µM
O=C(Cn1cncn1)NCc1cccc(C(F)(F)F)c1	MCF10A rereplic 0.651µM
CC1Oc2ccccc2C=C1/C=N/Nc1ccc(C(=O)O)cc1 (centres undefined)	MCF10A rereplic 23µM, SW480 rerep 7.3µM
O=C(C[n+]1cccc2cccc(O)c21)c1ccc2ccccc2c1	none (no result: MCF10A rereplic, SW480 rerep)
COc1ccc(NC(=O)c2ccc(CN(c3cc(Cl)ccc3C)S(=O)(=O)c3ccccc3)cc2)cc1OC	KB-V1 MDR tox 3.7µM
O=C(O)c1ccc(/C=N/NC(=O)c2cc3c(ccc4ccccc43)o2)cc1	none
Cc1ccn2c(=O)c(NC(=O)c3ccc4c(c3)OCO4)c(C)nc2c1	none (no result: MCF10A rereplic, SW480 rerep)
COc1ccccc1C(C[N+](=O)[O-])c1c(N)n(C)c(=O)n(C)c1=O (centres undefined)	KB-3-1 tox inconclusive, MCF10A rereplic inconclusive, KB-V1 MDR tox 7.3µM, SW480 rerep inconclusive
Cc1ccc(NC(=O)CSc2nnc3scc(-c4ccccc4)n23)cc1	none (no result: MCF10A rereplic, SW480 rerep)
OCCSc1nc(-c2ccccc2)nc2ccc(F)cc12	none
O=C1Nc2ccccc2N(C(=O)c2ccc3ccccc3c2)C1c1nc2ccccc2[nH]1 (centres undefined)	KB-3-1 tox inconclusive, KB-V1 MDR tox 16.4µM (no result: MCF10A rereplic, SW480 rerep)
CCOc1ccc(Cn2c(=O)sc3ccccc32)cc1OC	KB-3-1 tox inconclusive, MCF10A rereplic inconclusive, KB-V1 MDR tox 12µM
CCc1ccc2oc(-c3ccc(C)c(NC(=O)COc4ccc(Cl)cc4)c3)nc2c1	none (no result: MCF10A rereplic, SW480 rerep)
CCOc1ccccc1NC(=O)CSc1cn(CC(=O)N2CCCCCC2)c2ccccc12	none (no result: KB-3-1 tox, MCF10A rereplic, KB-V1 MDR tox, SW480 rerep)
Cn1c(SCc2nc3ccccc3[nH]2)nnc1-c1cccs1	KB-V1 MDR tox 20.6µM
COc1ccnc(Oc2ccc(F)cc2)c1C(=O)N/C=N/OCc1ccc(Cl)cc1Cl	MCF10A rereplic inconclusive, KB-V1 MDR tox inconclusive, SW480 rerep 2.3µM (no result: PINK1 modulator)
CSc1ccccc1C(=O)OCC(=O)Nc1c(C)n(C)n(-c2ccccc2)c1=O	none (no result: MCF10A rereplic, SW480 rerep)
Cn1c(=O)c2c(nc(CN3CCc4ccccc4C3)n2Cc2ccccc2)n(C)c1=O	KB-3-1 tox 12µM, MCF10A rereplic inconclusive
O=C(c1cccn(Cc2ccc(Cl)c(Cl)c2)c1=O)N1CCOCC1	KB-3-1 tox inconclusive, KB-V1 MDR tox inconclusive
CCN(c1ccccc1)S(=O)(=O)c1ccc(OC)c(NC(=O)Cc2ccc(F)cc2)c1	MCF10A rereplic inconclusive
CC1CCCC(NC(=O)CN(C)CC(=O)Nc2ccc(F)cc2)C1C (centres undefined)	none
COC(=O)/C(=C/c1cn(C(C)=O)c2ccccc12)[N+](=O)[O-]	none
COc1ccc(-c2cn(-c3ccc(Br)cc3)c3[n+]2CCS3)cc1	KB-3-1 tox 8.2µM
C[C@H]1CCC/C=C/[C@@H]2C[C@H](O)C[C@H]2[C@H](O)[C@H](S(=O)c2ccc(O)cc2)CC(=O)O1 (some centres undefined)	KB-3-1 tox 0.0092µM, KB-V1 MDR tox inconclusive, SW480 rerep inconclusive
O=C1NC(=S)SC1=Cc1ccccc1Br	KB-3-1 tox inconclusive, MCF10A rereplic 15µM, PINK1 modulator inconclusive
COc1cc(F)ccc1-c1csc(C(C)(O)c2ccccc2)n1 (centres undefined)	none (no result: MCF10A rereplic, SW480 rerep)
